# Reference: the supplement of paper PMC12282887
# Counter-ions that a name gives are not always drawn. ± gives the standard deviation of the averaged measurements.
# Assays:
# Assay in all cases: promoter activity interaction Z-score (Lux/OD deviation from empty-vector control); higher = stronger promoter induction by the compound
# [1] = test system: E. coli BW25113 acrABp lux reporter
# Outline: (§1)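 At 37°C, E. coli BW25113 reporter cultures in 40 µl LB Lennox in 384-well plates were read for OD600 and luminescence every 30 min for 12 h. Windows were 0–8 h for wild type and 1–9 h for deletion strains, and wells under 10% of the median growth value were removed. The score is the Z-transformed residual of growth-normalised luminescence against a control fit.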
# [2] = test system: E. coli BW25113 micFp lux reporter
# Outline: as §1
# [3] = test system: E. coli BW25113 ompFp lux reporter
# Outline: as §1
# [4] = test system: E. coli BW25113 robp lux reporter
# Outline: as §1
# [5] = test system: E. coli BW25113 soxSp lux reporter
# Outline: as §1
# [6] = test system: E. coli BW25113 tolCp lux reporter
# Outline: as §1
# [7] = 28.9 µg/ml, genetic background: wild type
# [8] = 28.9 µg/ml, genetic background: ΔmarA
# [9] = 28.9 µg/ml, genetic background: Δrob
# [10] = 28.9 µg/ml, genetic background: ΔsoxS
# [11] = 57.7 µg/ml, genetic background: wild type
# [12] = 57.7 µg/ml, genetic background: ΔmarA
# [13] = 57.7 µg/ml, genetic background: Δrob
# [14] = 57.7 µg/ml, genetic background: ΔsoxS
# [15] = 115.5 µg/ml, genetic background: wild type
# [16] = 115.5 µg/ml, genetic background: ΔmarA
# [17] = 115.5 µg/ml, genetic background: Δrob
# [18] = 115.5 µg/ml, genetic background: ΔsoxS
# [19] = 230.9 µg/ml, genetic background: wild type
# [20] = 230.9 µg/ml, genetic background: ΔmarA
# [21] = 230.9 µg/ml, genetic background: Δrob
# [22] = 230.9 µg/ml, genetic background: ΔsoxS
smiles,measurement,setting,value
O=C(O)COCCN1CCN(C(c2ccccc2)c2ccc(Cl)cc2)CC1 (stereo unspecified) [Cetirizine dihydrochloride],promoter activity interaction Z-score,[1]; [7],0.153 ± 0.22
same,promoter activity interaction Z-score,[1]; [8],-0.276 ± 0.91
same,promoter activity interaction Z-score,[1]; [9],0.0774 ± 0.078
same,promoter activity interaction Z-score,[1]; [10],0.344 ± 0.22
same,promoter activity interaction Z-score,[1]; [11],0.202 ± 0.41
same,promoter activity interaction Z-score,[1]; [12],-0.0899 ± 0.93
same,promoter activity interaction Z-score,[1]; [13],-0.297 ± 0.33
same,promoter activity interaction Z-score,[1]; [14],0.424 ± 0.48
same,promoter activity interaction Z-score,[1]; [15],-0.397 ± 0.14
same,promoter activity interaction Z-score,[1]; [16],-0.531 ± 0.29
same,promoter activity interaction Z-score,[1]; [17],-0.491 ± 0.057
same,promoter activity interaction Z-score,[1]; [18],-0.239 ± 0.68
same,promoter activity interaction Z-score,[1]; [19],-0.0515 ± 0.05
same,promoter activity interaction Z-score,[1]; [20],-0.913 ± 0.67
same,promoter activity interaction Z-score,[1]; [21],-0.435 ± 0.21
same,promoter activity interaction Z-score,[1]; [22],-0.388 ± 0.13
same,promoter activity interaction Z-score,[2]; [7],0.013 ± 0.03
same,promoter activity interaction Z-score,[2]; [8],-0.101 ± 0.1
same,promoter activity interaction Z-score,[2]; [9],0.0307 ± 0.16
same,promoter activity interaction Z-score,[2]; [10],-0.145 ± 0.42
same,promoter activity interaction Z-score,[2]; [11],0.36 ± 0.081
same,promoter activity interaction Z-score,[2]; [12],0.049 ± 0.28
same,promoter activity interaction Z-score,[2]; [13],-0.0293 ± 0.15
same,promoter activity interaction Z-score,[2]; [14],0.0699 ± 0.025
same,promoter activity interaction Z-score,[2]; [15],-0.327 ± 0.23
same,promoter activity interaction Z-score,[2]; [16],0.145 ± 0.13
same,promoter activity interaction Z-score,[2]; [17],0.0776 ± 0.1
same,promoter activity interaction Z-score,[2]; [18],0.0293 ± 0.34
same,promoter activity interaction Z-score,[2]; [19],-0.141 ± 0.27
same,promoter activity interaction Z-score,[2]; [20],-0.0442 ± 0.057
same,promoter activity interaction Z-score,[2]; [21],0.195 ± 0.18
same,promoter activity interaction Z-score,[2]; [22],0.145 ± 0.13
same,promoter activity interaction Z-score,[3]; [7],0.228 ± 0.026
same,promoter activity interaction Z-score,[3]; [8],0.523 ± 0.32
same,promoter activity interaction Z-score,[3]; [9],0.79 ± 0.32
same,promoter activity interaction Z-score,[3]; [10],0.079784 ± 6.4e-05
same,promoter activity interaction Z-score,[3]; [11],0.523 ± 0.44
same,promoter activity interaction Z-score,[3]; [12],0.651 ± 0.083
same,promoter activity interaction Z-score,[3]; [13],0.368 ± 0.14
same,promoter activity interaction Z-score,[3]; [14],-0.205 ± 0.16
same,promoter activity interaction Z-score,[3]; [15],-0.463 ± 0.064
same,promoter activity interaction Z-score,[3]; [16],-0.0368 ± 0.095
same,promoter activity interaction Z-score,[3]; [17],-0.449 ± 0.31
same,promoter activity interaction Z-score,[3]; [18],-0.656 ± 0.25
same,promoter activity interaction Z-score,[3]; [19],0.136 ± 0.46
same,promoter activity interaction Z-score,[3]; [20],0.203 ± 0.1
same,promoter activity interaction Z-score,[3]; [21],-0.688 ± 0.7
same,promoter activity interaction Z-score,[3]; [22],-0.667 ± 0.25
same,promoter activity interaction Z-score,[4]; [7],-0.0279 ± 0.081
same,promoter activity interaction Z-score,[4]; [8],0.621 ± 0.13
same,promoter activity interaction Z-score,[4]; [9],0.0745 ± 0.28
same,promoter activity interaction Z-score,[4]; [10],-0.318 ± 0.5
same,promoter activity interaction Z-score,[4]; [11],0.609 ± 0.057
same,promoter activity interaction Z-score,[4]; [12],0.466 ± 0.37
same,promoter activity interaction Z-score,[4]; [13],-0.327 ± 0.31
same,promoter activity interaction Z-score,[4]; [14],0.0119 ± 0.7
same,promoter activity interaction Z-score,[4]; [15],-0.592 ± 0.34
same,promoter activity interaction Z-score,[4]; [16],0.00802 ± 0.12
same,promoter activity interaction Z-score,[4]; [17],-0.339 ± 0.12
same,promoter activity interaction Z-score,[4]; [18],-0.844 ± 0.1
same,promoter activity interaction Z-score,[4]; [19],-0.359 ± 0.2
same,promoter activity interaction Z-score,[4]; [20],-0.425 ± 0.43
same,promoter activity interaction Z-score,[4]; [21],-1.18 ± 0.85
same,promoter activity interaction Z-score,[4]; [22],-0.876 ± 0.55
same,promoter activity interaction Z-score,[5]; [7],0.227 ± 0.035
same,promoter activity interaction Z-score,[5]; [8],0.219 ± 0.05
same,promoter activity interaction Z-score,[5]; [9],0.143 ± 0.03
same,promoter activity interaction Z-score,[5]; [10],0.36 ± 0.29
same,promoter activity interaction Z-score,[5]; [11],0.625 ± 0.26
same,promoter activity interaction Z-score,[5]; [12],0.233 ± 0.067
same,promoter activity interaction Z-score,[5]; [13],0.113 ± 0.061
same,promoter activity interaction Z-score,[5]; [14],0.411 ± 0.45
same,promoter activity interaction Z-score,[5]; [15],0.0448 ± 0.13
same,promoter activity interaction Z-score,[5]; [16],0.311 ± 0.1
same,promoter activity interaction Z-score,[5]; [17],0.108 ± 0.041
same,promoter activity interaction Z-score,[5]; [18],0.145 ± 0.43
same,promoter activity interaction Z-score,[5]; [19],0.0238 ± 0.4
same,promoter activity interaction Z-score,[5]; [20],0.289 ± 0.11
same,promoter activity interaction Z-score,[5]; [21],0.127 ± 0.06
same,promoter activity interaction Z-score,[5]; [22],-0.0281 ± 0.68
same,promoter activity interaction Z-score,[6]; [7],-0.028 ± 0.45
same,promoter activity interaction Z-score,[6]; [8],0.994 ± 0.066
same,promoter activity interaction Z-score,[6]; [9],0.083 ± 0.48
same,promoter activity interaction Z-score,[6]; [10],0.251 ± 1.2
same,promoter activity interaction Z-score,[6]; [11],1.49 ± 0.11
same,promoter activity interaction Z-score,[6]; [12],0.225 ± 0.61
same,promoter activity interaction Z-score,[6]; [13],0.369 ± 1.3
same,promoter activity interaction Z-score,[6]; [14],-0.607 ± 0.17
same,promoter activity interaction Z-score,[6]; [15],0.247 ± 0.057
same,promoter activity interaction Z-score,[6]; [16],-0.0757 ± 0.41
same,promoter activity interaction Z-score,[6]; [17],0.295 ± 0.29
same,promoter activity interaction Z-score,[6]; [18],-0.698 ± 0.023
same,promoter activity interaction Z-score,[6]; [19],0.059 ± 0.6
same,promoter activity interaction Z-score,[6]; [20],-0.764 ± 0.4
same,promoter activity interaction Z-score,[6]; [21],-0.176 ± 0.18
same,promoter activity interaction Z-score,[6]; [22],0.432 ± 0.65
